From PubChem BioAssay (NCATS)
Inconclusive results are not listed. The source made the active and inactive calls. Unless noted, calls come from the whole dose curve; as a rule, active = well fitted inhibition curve with a large enough effect; inconclusive = small, poorly fitted or top-dose-only effect; inactive = no such curve, though single readings can be large or run the other way.

Experiments:
[1] = qHTS profiling of the MIPE4 collection as inhibitors of Plasmodium falciparum (3D7) proliferation (AID 743344; call rule not given here;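 note: scaled between DMSO vehicle wells and 0.29 µM artemisinin as full inhibition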); details: P. falciparum 3D7 in erythrocytes, SYBR Green DNA fluorescence, 72 h; at 28.5 µM unless noted
How it was run: (§1)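 Erythrocytes infected with P. falciparum (0.3% parasitemia, 2.5% hematocrit) incubated with compounds 72 h at 37 C, 5% CO2. Lysis with saponin/Triton buffer containing SYBR Green I, overnight at room temperature in the dark; DNA fluorescence (485/535 nm) normalised to 0.29 uM artemisinin and DMSO.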

[2] = qHTS profiling of the MIPE4 collection as inhibitors of Plasmodium falciparum (DD2) proliferation (AID 743345; call rule not given here); details: P. falciparum Dd2 in erythrocytes, SYBR Green DNA, 72 h; at 28.5 µM unless noted
How it was run: as §1

[3] = qHTS profiling of the MIPE4 collection as inhibitors of Plasmodium falciparum (DD2) proliferation (Rep 2) (AID 743346; call rule not given here); details: P. falciparum Dd2 in erythrocytes, SYBR Green DNA, 72 h; at 28.5 µM unless noted
How it was run: as §1

[4] = qHTS profiling of the MIPE4 collection as inhibitors of Plasmodium falciparum (HB3) proliferation (AID 743347; call rule not given here;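 note: plate controls were DMSO vehicle wells for no effect and artemisinin wells for full effect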); details: P. falciparum HB3 in erythrocytes, SYBR Green DNA, 72 h; at 28.5 µM unless noted
How it was run: as §1

[5] = High-throughput drug toxicity screening in the BPDCN cell line Cal-1 (AID 1224825; call rule not given here); details: Cal-1 BPDCN cell viability, qHTS; at 45.8 µM (top of the series) unless noted
How it was run: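 Cal-1 cells, 500 per well in phenol-red-free RPMI with 10% FBS, exposed to compounds for 48 hours at 37C, 5% CO2. Viability read by CellTiter-Glo luminescence; percent activity normalized to DMSO (100%) and 9.2 uM bortezomib final (0%).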

[6] = qHTS assay for measurement of the activity of small molecule inhibitors on Zika virus induced Caspase-3 activity in human iPSC derived neural progenitor cells (hNPCs) (AID 1224857); details: hNPCs ZIKV-induced caspase-3/7, Caspase-Glo luminescence, 6 h; series mostly up to 45.7 µM; note: % of control where 0% means no effect; nearly all actives have a fitted effect of over 65% in size
How it was run: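 Quantitative HTS format: human iPSC neural progenitors, 1 h compound pretreatment, ZIKV 2 FFU/cell for 6 h at 37 C. Percent inhibition derived from luminescent caspase-3/7 signal between uninfected and infected controls.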

[7] = qHTS assay for measurement of the activity of small molecule inhibitors on Zika virus induced Caspase-3 activity in human astrocytoma cells (AID 1224859); details: SNB-19 ZIKV-induced caspase-3/7, luminescence, 6 h; series mostly up to 45.7 µM;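 note: plate controls were ZIKV-infected untreated cells for no effect and uninfected cells for full effect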
How it was run: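 Readout is luminescence from Caspase-Glo 3/7 added after a 6 h ZIKV infection (2 FFU/cell) of compound-pretreated (1 h) SNB-19 cells; data expressed as % inhibition versus uninfected and infected wells.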

[8] = qHTS Screen of the MIPE 4.0 Collection Against Ewings Sarcoma (RDES) (AID 1259252); details: RD-ES Ewing sarcoma viability, CellTiter-Glo, 48 h; series mostly up to 45.8 µM; note: nearly all actives have a fitted effect of over 35% in size; note: potency is the fitted concentration of half-maximal effect
How it was run: (§2)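 Dose series incubated 48 h with cells in RPMI plus 5% FBS, glutamine and penicillin/streptomycin; cell viability then quantified via CellTiter-Glo.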

[9] = qHTS Screen of the MIPE 4.0 Collection Against Ewings Sarcoma (TC71) (AID 1259253); details: TC71 Ewing sarcoma viability, CellTiter-Glo, 48 h; series mostly up to 45.8 µM; note: nearly all actives have a fitted effect of over 40% in size; note: potency is the fitted concentration of half-maximal effect
How it was run: as §2

[10] = qHTS Screen of the MIPE 4.0 Collection Against Ewings Sarcoma (EW8) (AID 1259255); details: EW8 Ewing sarcoma viability, CellTiter-Glo, 48 h; series mostly up to 45.8 µM; note: nearly all actives have a fitted effect of over 35% in size; note: potency is the fitted concentration of half-maximal effect;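 for viability: 100% = DMSO-treated cells and 0% = medium-only wells without cells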
How it was run: as §2

SMILES | parasite growth, % of DMSO control [1] [%] | parasite growth remaining, % of DMSO control (lower = more inhibition) [2] [%] | parasite growth, % of control (lower = inhibition) [3] [%] | growth, % of control [4] [%] | viability (% of control) [5] [%] | Potency [6] | Potency [7] | Potency [8] | Potency [9] | Potency [10]
COc1ccc(S(=O)(=O)Nc2cc(-c3c(O)ccc4ccccc34)c(O)c3ccccc23)cc1 | 29.2 | 94.7 | 23.7 | 49.9 | 3.97 | inactive | inactive | 16600 nM (active) | 10500 nM (active) | 4180 nM (active)
CC(=O)OCC(=O)[C@@]12N=C(C)O[C@H]1C[C@H]1[C@@H]3CCC4=CC(=O)C=C[C@]4(C)[C@@H]3[C@@H](O)C[C@@]12C | 89.5 | 90 | 68.3 | 84 | 57.7 | inactive | inactive | inactive | inactive | inactive
NS(=O)(=O)OC[C@@H]1C[C@@H](n2ccc3c(N[C@H]4CCc5ccccc54)ncnc32)C[C@H]1O | 23.8 | 92.9 | 46.9 | 51 | 2.9 | inactive | inactive | 332 nM (active) | 264 nM (active) | 132 nM (active)
